For ten compounds, outcome and AC50 results are on record in PubChem BioAssay (EPA / NIEHS).

“And” between values parts separate entries of the source, which are not always exact repeats. Equal entries are not always repeated. Results filed as inconclusive are left out. The source made the active and inactive calls. How the source made its calls, unless noted: active means hit-call score of the fitted dose curve at least 0.9, where 1 is the maximum; inactive means score below 0.9.

The nature of experiment [1]: CCTE_Shafer_MEA_acute_spike_number: CCTE's Neural Acute Assay for Total Number of Spikes, Shafer Lab (AID 2284008). The essentials:
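Total spike count from 40 min recordings before and during compound exposure (0.03-40 uM), given as per-well percent change. Cortical cultures from rat, DIV 13 or 15, 37 C; adaptive detection threshold 8x rms noise.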

A short description of experiment [2]: CCTE_Shafer_MEA_acute_firing_rate_mean: CCTE's Neural Acute Assay for Mean Firing Rate, Shafer Lab (AID 2284009).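 Further: analyzed for loss of signal so actives lower firing rate relative to DMSO.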 The essentials: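 Rat primary cortical neurons on 48-well MEA plates, dosed at 0.03-40 uM on DIV 13 or 15; 40 min spontaneous activity recorded at 37 C before and after compound. Spike rate per electrode averaged per well, expressed as percent change from baseline.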

The nature of experiment [3]: CCTE_Harrill_HTTr_Viability_MCF7: CCTE's 6-hour Cell Viability Assessment for the High-Throughput Transcriptomics (HTTr) Platform, in MCF-7 cells cultured in DMEM + 10% fetal bovine serum, Harrill Lab (AID 2284010). A digest of the protocol: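 Viability measured through PI dye exclusion by high-content imaging at 6 h post-dosing.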
A short description of experiment [4]: CCTE_Simmons_MITO_basal_resp_rate: CCTE's HepG2 Seahorse XF Respirometric Screening Assay at Basal Respiratory State, Simmons Lab (AID 2284001). The note with it: actives raise or lower the signal. The essentials:
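HepG2 oxygen consumption on Seahorse XF96 after compound injection, 7 concentrations 125 nM–100 uM final, reads every 6 min over 72 min. Triplicate biological replicates; bidirectional fit vs DMSO; fenpyroximate and 2,4-dinitrophenol controls.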

Experiment [5] is described as follows: CCTE_Simmons_MITO_max_resp_rate: CCTE's HepG2 Seahorse XF Respirometric Screening Assay at Maximal Respiratory State [uncoupled], Simmons Lab (AID 2284002). The settings on record: actives raise or lower the signal. A digest of the protocol: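 Maximal (FCCP-uncoupled) respiration rate in HepG2, from Seahorse kinetic OCR over 72 min at 6 min cycles. Compounds at 125 nM–100 uM final, 7 points, three biological replicates; both directions fit relative to DMSO.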

Experiment [6] can be described thus: CCTE_Simmons_MITO_inhib_resp_rate: CCTE's HepG2 Seahorse XF Respirometric Screening Assay at Inhibited Respiratory State [full ETC block], Simmons Lab (AID 2284006). The note with it: actives raise or lower the signal. The essentials:
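Inhibited respiration was taken as HepG2 oxygen consumption after rotenone/antimycin A, which followed test-compound and FCCP injections. Chemicals were tested at seven final concentrations from 125 nM to 100 uM. Activity was fitted bidirectionally relative to DMSO.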

A short description of experiment [7]: CCTE_Simmons_MITO_viability: CellTiter-Glo Viability Assessment for CCTE's HepG2 Seahorse XF Respirometric Screening Assay [post-hoc], Simmons Lab (AID 2284007; active means hit-call score of the fitted dose curve at least 0.9, where 1 is the maximum). The essentials:
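HepG2 cells; test chemical 7 conc. (125 nM–100 uM final) × 90 min; then luminescent ATP detection. DMSO vehicle. Positive control dichlone, 8 conc. from 10 nM to 100 uM final. Loss-of-signal endpoint.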

Experiment [8] deals with Nucleoli Translocation, AR (gene 367) (UniProt P10275). In words: UPITT_HCI_U2OS_AR_TIF2_Nucleoli_Antagonist: University of Pittsburgh U2OS Androgen Receptor-Transcriptional Intermediary Factor 2 (AR-TIF2) Antagonism High Content Imaging Assay for Nucleoli Translocation (AID 2283997; active means hit-call score of the fitted dose curve at least 0.9, where 1 is the maximum). The essentials: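 U2OS cells co-expressing red-fluorescent-tagged human AR and green-fluorescent-tagged TIF2, imaged by high-content microscopy for nucleolar red fluorescence. Antagonist mode against DHT; primary screen at 20 uM final (0.2% DMSO).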
Nucleoli Translocation, AR (gene 367), sequence (P10275 whole entry, looked up): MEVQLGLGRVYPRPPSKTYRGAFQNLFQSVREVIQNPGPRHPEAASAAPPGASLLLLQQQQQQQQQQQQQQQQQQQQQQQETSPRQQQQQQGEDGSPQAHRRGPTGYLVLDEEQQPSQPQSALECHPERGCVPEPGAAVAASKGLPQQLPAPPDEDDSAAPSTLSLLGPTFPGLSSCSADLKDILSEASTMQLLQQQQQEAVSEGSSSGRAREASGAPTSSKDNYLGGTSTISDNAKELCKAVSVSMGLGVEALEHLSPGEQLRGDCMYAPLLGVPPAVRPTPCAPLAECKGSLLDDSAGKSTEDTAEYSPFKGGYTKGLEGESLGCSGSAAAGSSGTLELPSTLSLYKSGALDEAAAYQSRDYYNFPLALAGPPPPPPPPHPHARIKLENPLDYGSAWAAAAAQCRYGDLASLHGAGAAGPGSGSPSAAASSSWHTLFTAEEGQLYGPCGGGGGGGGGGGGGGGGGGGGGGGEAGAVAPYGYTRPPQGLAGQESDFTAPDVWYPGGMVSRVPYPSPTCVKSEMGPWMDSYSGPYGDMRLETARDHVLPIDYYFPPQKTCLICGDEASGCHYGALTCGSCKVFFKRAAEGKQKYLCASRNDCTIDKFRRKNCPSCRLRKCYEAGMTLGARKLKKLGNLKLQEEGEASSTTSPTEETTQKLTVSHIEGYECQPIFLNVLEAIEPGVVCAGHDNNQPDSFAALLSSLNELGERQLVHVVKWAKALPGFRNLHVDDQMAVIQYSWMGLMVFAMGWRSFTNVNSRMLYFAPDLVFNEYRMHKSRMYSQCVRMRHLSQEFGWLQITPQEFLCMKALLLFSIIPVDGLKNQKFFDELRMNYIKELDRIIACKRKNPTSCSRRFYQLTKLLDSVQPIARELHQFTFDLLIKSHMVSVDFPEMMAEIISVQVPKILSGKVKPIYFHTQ

Experiment [9] has the same target. Briefly: UPITT_HCI_U2OS_AR_TIF2_Nucleoli_Agonist: University of Pittsburgh U2OS Androgen Receptor-Transcriptional Intermediary Factor 2 (AR-TIF2) Agonism High Content Imaging Assay for Nucleoli Translocation (AID 2283998; active means hit-call score of the fitted dose curve at least 0.9, where 1 is the maximum). The essentials: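 Nucleolar translocation of AR-RFP, with TIF2-GFP coexpressed in human osteosarcoma U2OS, imaged by high-content fluorescence. Compounds tested singly at 20 uM final, confirmed in triplicate, then titrated 0.195–50 uM final; gain-of-signal relative to DMSO.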

In experiment [10] the target is Ratio of Nucleoli Translocation and Cytoplasm, AR (gene 367) (UniProt P10275). In words: UPITT_HCI_U2OS_AR_TIF2_Nucleoli_Cytoplasm_Ratio_Antagonist: University of Pittsburgh U2OS Androgen Receptor-Transcriptional Intermediary Factor 2 (AR-TIF2) Antagonism High Content Imaging Assay for Ratio of Nucleoli Translocation and Cytoplasm (AID 2283999; active means hit-call score of the fitted dose curve at least 0.9, where 1 is the maximum;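 further: antagonists lower the DHT-driven ratio of nucleolar to cytoplasmic red signal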). A digest of the protocol:
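High-content imaging quantifies the red nucleolar:cytoplasmic fluorescence ratio in U2OS cells with AR-RFP and TIF2-GFP. Final concentrations are 20 uM (screen) or 0.195–50 uM (dose response), analysed against DHT as baseline.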

Experiment [11] has the same target. In words: UPITT_HCI_U2OS_AR_TIF2_Nucleoli_Cytoplasm_Ratio_Agonist: University of Pittsburgh U2OS Androgen Receptor-Transcriptional Intermediary Factor 2 (AR-TIF2) Agonism High Content Imaging Assay for Ratio of Nucleoli Translocation and Cytoplasm (AID 2284000; active means hit-call score of the fitted dose curve at least 0.9, where 1 is the maximum;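 further: hits raise the red nucleolar to cytoplasm ratio above vehicle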). A digest of the protocol:
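U2OS cells expressing RFP-tagged human AR and GFP-tagged TIF2; high-content imaging ratio of nucleolar to cytoplasmic red fluorescence, fitted as gain of signal vs DMSO. Single point at 20 uM final (0.2% DMSO); concentration-response 0.195-50 uM final (0.5% DMSO).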

Ratio of Nucleoli Translocation and Cytoplasm, AR (gene 367), sequence (P10275 whole entry, looked up): as above

`CCc1ccc(CCOc2ccc(CC3SC(=O)NC3=O)cc2)nc1` (stereo not given): the outcome in [1], in [2] and in [3] was inactive.
`NC(=O)N(O)[C@@H]1C=C[C@H](Oc2cccc(Oc3ccc(F)cc3)c2)C1`: the AC50 (as a rule, the midpoint of the concentration-response curve, whichever way the signal moves) in experiment [4] is 22.1 µM (active); in experiment [5], 32.4 µM (active). Moreover, the result in [6], in [7], in experiment [1], in experiment [2] and in experiment [3] was inactive.
Consider `O=[N+]([O-])c1ccc(O)cc1`, for which the AC50 in experiment [4] was 66.5 µM (active) and 66 µM (active). For the same compound, the result in [5], in experiment [6], in experiment [7] and in experiment [3] was inactive.
Take `Nc1cccc2c(N)cccc12`: the AC50 is 33.3 µM (active) in experiment [8] and 39.8 µM (active) in [6]. Further, the outcome in [9], in experiment [10], in experiment [11], in [4], in [5] and in experiment [7] was inactive. Besides, in experiment [3], the result was inactive.
On to `CC(=O)CC(C)(C)O`, for which the result in experiment [8], in experiment [9], in experiment [10], in experiment [11] and in experiment [3] was inactive.
Turning to `COc1cc(CCC(=O)CC(=O)CCc2ccc(O)c(OC)c2)ccc1O`, in [8], the AC50 was 26.6 µM (active). Besides, the outcome in [10], in experiment [11] and in experiment [3] was inactive.
As for `COCC(C)OCC(C)O` (stereo not given), the outcome in [9], in [10], in experiment [11] and in experiment [3] was inactive.
With `OCCC(F)(F)C(F)(F)C(F)(F)C(F)(F)C(F)(F)C(F)(F)C(F)(F)C(F)(F)F`, the result in experiment [9], in experiment [10], in experiment [11], in experiment [1], in experiment [2] and in experiment [3] was inactive.
As for `c1ccc2c(c1)ccc1ccccc12`, in experiment [8], the AC50 is 33.7 µM (active). In addition, the compound was called inactive in experiment [9], in [10], in [11] and in experiment [3].
On to `CN1CCC[C@H]1c1cccnc1`, for which the compound was called inactive in experiment [1] and in [2].
